# Results: PubChem BioAssay AID463173 (ICCB-Longwood Screening Facility, Harvard Medical School, 2010)
# The whole screen tested about 52,000 compounds, of which about 4,300 (8.3%) were called active. For the sample, actives were picked, then their nearest neighbours and some compounds at random. Values without a mark were called inactive. Cut-off read from the data, not from the text of the source: active = survival mostly below about 52% (no sharp cut-off); inactive = mostly above about 56%.
# Test system: DeltatarO mutant
# Assay: growth inhibition of S. aureus wild type versus tarO mutant, primary screen, teichoic acid synthesis inhibitors, RN4220, OD600 (AID 463173)
# Settings: OD600, 18 h, stronger effect = lower value, screened at 18.75 µg/mL (by protocol)
row,Structure (SMILES),survival
1,CC1=C(c2ccc(C)c(C)c2)S(=O)(=O)N=C1N1CCC(C(=O)N2CCC(C(N)=O)CC2)CC1,-2% (active)
2,CC(Sc1oc(-c2ccco2)nc1S(=O)(=O)c1ccc(Br)cc1)c1ccccc1 (stereo not drawn),70%
3,CCc1ccc(OCC(=O)Nc2cc(-c3nc4cc(C)ccc4o3)ccc2C)cc1,65%
4,Cc1ccc2oc(-c3ccc(NC(=O)CCC(=O)O)cc3)nc2c1,86%
5,COc1cccc(C(=O)Nc2ccccc2C(=O)OCc2cc(=O)n3nc(C4CC4)sc3n2)c1,65%
6,COc1cc(C2c3c(-c4ccccc4O)n[nH]c3C(=O)N2Cc2ccco2)ccc1OCC(C)C (stereo not drawn),7% (active)
7,COc1ccc(NC(=O)C2=C(C)Nc3ncnn3C2c2ccccn2)cc1 (stereo not drawn),81%
8,COc1ccc(C(=O)c2sc3nc(-c4ccc(C)cc4)cc(C(F)(F)F)c3c2N)cc1,134%
9,Cc1cc(C)c2sc(N(Cc3cccnc3)C(=O)CCS(=O)(=O)c3ccccc3)nc2c1,89%
10,Cc1ccc(-c2cc(N)n(Cc3cccc(Cl)c3)n2)cc1,55% (active)
11,CCN1CCN(C(=O)c2ccc3c(c2)N(Cc2ccccc2F)C(=O)c2ccccc2S3=O)CC1 (stereo not drawn),105%
12,O=C(CSc1nc2c(c(=O)[nH]1)CCCC2)Nc1cccc(O)c1,68%
13,CC(=O)N1CCc2cc(Br)cc(S(=O)(=O)NCCc3cccc(C)c3)c21,75%
14,CCOC(=O)c1c(NC(=O)c2ccccc2C)sc2c1CCCC2,12% (active)
15,CCCn1c2ccccc2c2cnn(CC(=O)NCC3CCN(Cc4ccc(C)cc4)CC3)c(=O)c21,17% (active)
16,Cc1oc2ccc(O)c(CN3CCN(C)CC3)c2c1C(=O)Nc1cccc(C(F)(F)F)c1,81%
17,CCc1ccccc1N(C)C(=O)c1ccc2c(=O)n3c(nc2c1)CCCCC3,81%
18,COc1cccc(CC(=O)Nc2ccc(-c3nc4ccccc4s3)cc2Cl)c1,69%
19,O=c1[nH]c2ccc(NCc3ccccc3F)cc2[nH]1,94%
20,CCOc1ccc(C(=O)c2cn(Cc3cccc(OC)c3)c3cc4c(cc3c2=O)OCO4)cc1,72%
21,Clc1ccc(-c2noc(-c3cccnc3NCc3ccco3)n2)cc1,61%
22,O=S(=O)(c1ccc(Cl)cc1)c1nnn2c1nc(NCc1ccc3c(c1)OCO3)c1sccc12,69%

row,Structure (SMILES),survival
1,O=C(c1ccc(Cl)cc1)n1nc(-c2ccccc2)nc1NCc1ccco1,29% (active)
2,Cc1ccc2c(c1)N(CC(=O)N(Cc1cccnc1)C1CCCC1)C(=O)C(C)O2 (stereo not drawn),97%
3,O=c1oc2ccccc2c(N2CCN(c3ccc(F)cc3)CC2)c1CN1CCCC1,100%
4,Cc1ccccc1CNC(=O)c1ccc(Cn2c(SCc3cccc(F)c3)nc3cccnc32)cc1,89%
5,Cc1cccc(CCNC(=O)c2ccc(CSCc3cccc(Cl)c3)o2)c1,70%
6,CCOC(=O)c1nc(Nc2ccc(C(=O)OCC(C)C)cc2)c2ccccc2n1,61%
7,Cc1ccc2nc(-c3ccc(NC(=O)COc4ccccc4C(C)(C)C)cc3)sc2c1,114%
8,Cc1ccc(SCC(=O)Nc2ccc3oc(-c4ccc(F)cc4)nc3c2)cc1,80%
9,CCOc1ccc(Nc2nc3ccccc3n3c(CC)nnc23)cc1,36% (active)
10,CC(=O)N1c2c(cc(Br)cc2S(=O)(=O)Nc2ccc(OC(F)(F)F)cc2)CC1C (stereo not drawn),66%
11,O=C(CN1C(=O)C2(SCC(=O)N2c2cccc(Cl)c2)c2ccccc21)NC1CCCCC1 (stereo not drawn),86%
12,Cc1ccc(CN2C(=O)c3ccccc3Sc3ccc(C(=O)NCCCN4CCOCC4)cc32)cc1,126%
13,Cc1ccc(NC(=O)c2c(C(=O)Nc3ccccc3)sc3nc(C)cc(=O)n23)cc1,59%
14,CCOc1ccccc1NC(=O)c1nc(S(=O)(=O)Cc2cccc(C)c2)ncc1Cl,66%
15,CCC(=O)N1CCc2cc(Br)cc(S(=O)(=O)CCC(=O)N(C)c3cccc(C)c3)c21,62%
16,COc1cccc(OCc2nc3ccccc3n2CCOc2ccccc2C)c1,38% (active)
17,Cc1ccc(C(=O)COC(=O)CCCC(=O)Nc2cc(C(F)(F)F)ccc2Cl)cc1C,54%
18,O=C(Nc1nc2n(n1)C(c1ccccc1)C=C(c1ccccc1)N2)c1ccccc1 (stereo not drawn),109%
19,CCCCc1nn2c(=O)cc(CN(CC)c3ccccc3)nc2s1,73%
20,CC(C)CSc1ccccc1NC(=O)c1sc2nc(-c3ccncc3)ccc2c1N,46% (active)
21,Cc1noc2ncnc(N3CCN(c4cccc(C(F)(F)F)c4)CC3)c12,71%
22,CCOc1ccccc1NC(=O)N(Cc1ccc(C)o1)C1CCN(C(C)=O)CC1,101%

row,Structure (SMILES),survival
1,CSc1ccc(CCNC(=O)c2csc3c2CCCCC3)cc1,63%
2,CCOc1ccc(CCNS(=O)(=O)c2cc(Br)cc3c2N(C(C)=O)CC3)cc1OCC,103%
3,CC(=O)Oc1ccc(Nc2nc3nonc3nc2Nc2ccccc2)cc1,83%
4,COc1cccc(CNC(=O)CSc2nc(=O)[nH]c3c2CCC3)c1,80%
5,O=C1C2=C(Nc3ccccc3SC2c2ccc(Cl)c(Cl)c2)c2ccccc21 (stereo not drawn),22% (active)
6,Cc1sc(-n2cccc2)c(C(C)NC(=O)Nc2cccc(C(F)(F)F)c2)c1C (stereo not drawn),23% (active)
7,Cc1cccc(NC(=O)CSc2nnc3[nH]c(=O)cc(-c4ccccc4)n23)c1C,116%
8,CN(C(=O)CSc1nc(-c2ccco2)cc(C(F)(F)F)n1)c1ccccc1,92%
9,COc1ccc2c(c1)CC(C(=O)NCCN1CCN(c3cccc(C)c3C)CC1)CO2 (stereo not drawn),76%
10,Cc1cc(C)cc(OCC(=O)NCCN2CCOCC2)c1,67%
11,Cc1c2cnn(CC(=O)N3CCN(c4ccccc4)CC3)c(=O)c2c(C)n1Cc1ccc(F)cc1,67%
12,O=C(NCCc1csc(-c2ccc(F)cc2)n1)c1cccs1,72%
13,COc1cc2c(=O)n(CCC(=O)NCC3CCCO3)c(=O)n(CC(=O)Nc3ccc(C)cc3)c2cc1OC (stereo not drawn),92%
14,COc1ccc(NC(=O)c2cc3c(-c4ccccc4F)nn(C)c3s2)c(OC)c1,44% (active)
15,CC(=O)c1cccc(Nc2cc(C)nc3nc(Cc4ccccc4)nn23)c1,62%
16,CCOc1cccc2cc(-c3nc4ccc(C(=O)O)cc4[nH]3)c(=O)oc12,69%
17,COc1ccc2cc(C#N)c(N3CCCN(C(=O)/C=C/C(=O)O)CC3)nc2c1,105%
18,CC(C)Sc1nc2sc3c(c2c(=O)n1-c1ccccc1)CCCC3,-3% (active)
19,COC(=O)c1cc(NC(=O)Cn2nc(-c3ccccc3)c3c(c2=O)CCCC3)cc(C(=O)OC)c1,24% (active)
20,Cc1ccccc1CNC(=O)c1ccc(CSc2nc3cccnc3n2Cc2ccccc2)cc1,55%
21,CCOc1cccc(C(=O)N(Cc2ccc(CC)cc2)C2CCS(=O)(=O)C2)c1 (stereo not drawn),149%
22,CCOc1ccc(CNC(=O)c2ccc3c(c2)nc2n3CCC(C)C2)cc1OC (stereo not drawn),73%

row,Structure (SMILES),survival
1,CCN(CC)S(=O)(=O)c1ccc(NC(=O)CCc2c(C)nc3cc(-c4ccc(Cl)cc4)nn3c2C)cc1,92%
2,Cc1cc(Nc2cccc(Cl)c2)nc2ccc(NC(=O)c3cccnc3)cc12,91%
3,Cc1cccn2c(=O)c(C(=O)NCCc3ccc(Cl)cc3)cnc12,83%
4,COc1cc2c(cc1NC(=O)C(C)Oc1ccccc1)oc1ccccc12 (stereo not drawn),-1% (active)
5,Cc1ccc(-n2nc3c(=O)n(C(C)C(=O)O)nc(C)c3c2C)cc1 (stereo not drawn),101%
6,CCOc1cc(Cl)c(S(=O)(=O)n2cc(C)nc2CC)cc1Cl,3% (active)
7,N#Cc1nc(-c2ccc(COc3ccccc3)o2)oc1N1CCCCC1,48%
8,Cc1ccc2c(=O)cc(C(=O)Nc3nnc(CC(C)C)s3)oc2c1C,61%
9,COc1ccc(-c2cn3c(n2)sc2cc(C(=O)NC4CCCCCC4)ccc23)cc1,73%
10,COc1cccc(N2CC(NC(=O)C3CCCCC3)CC2=O)c1 (stereo not drawn),144%
11,COc1cc(C2C(C(=O)Nc3ccc(Cl)cc3)=C(C)Nc3nc(SC)nn32)cc(OC)c1OC (stereo not drawn),64%
12,COc1cccc2cc(C(=O)NCCc3c(C)[nH]c4ccc(Br)cc34)c(=O)oc12,121%
13,COc1ccc(NC(=O)c2c(N)c(C(=O)c3ccc(C)cc3)n3ccccc23)cc1OC,82%
14,CCc1cccc(NC(=O)Cn2c(=O)n(CC3CCC(C(=O)NC)CC3)c(=O)c3sccc32)c1 (stereo not drawn),83%
15,CCOc1ccccc1CNC(=O)c1cccc(NC(=O)c2nsc3ccccc23)c1,88%
16,COc1ccc(OCC(=O)Nc2ccc3c(c2)OCO3)cc1,76%
17,COc1ccc(CCNC(=O)c2cc(=O)c3ccc(C)cc3o2)cc1OC,62%
18,Clc1ccc(-c2noc3ncnc(NC4CCCCC4)c23)cc1,21% (active)
19,Cc1cccc(C)c1NC(=O)C(=O)NCC(c1cccnc1)N1CCc2ccccc21 (stereo not drawn),62%
20,COc1cccc(N2CC(NC(=O)COc3ccc4ccccc4c3)CC2=O)c1 (stereo not drawn),107%
21,CC(C)(C)OC(=O)N1CCC(c2c(C(=O)NCc3ccco3)cnn2-c2ccc(F)cc2F)CC1,83%
22,Cn1c(=O)n(C)c2cc(NS(=O)(=O)c3ccc(C(C)(C)C)cc3)c(NCc3ccccc3)cc21,43% (active)
